Structures can show the parent of a compound that is named as a salt. ± gives the standard deviation of the averaged measurements. The full ranking holds about 1,700 compounds; the median of “cell number in HSV-1-infected wells relative to infected DMSO wells (H2B-RFP signal)” is about 100, and the highest 2% start at about 140. What follows is part of a selection rich in the highest values, with near analogues and random picks from the rest.
Tested on: A549 infected with HSV-1
Assay: cell number in HSV-1-infected wells relative to infected DMSO wells (H2B-RFP signal); higher = more surviving cells (uninfected or antiviral-protected wells give about 200%; low = toxicity)
Conditions: 10 µM; 48 h; MOI: 0.1
Method: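 Selleck FDA-approved library (L1300) screened in duplicate at 10 µM on A549 H2B-mRuby cells in 384-well plates, infected with HSV-1 strain 17 YFP-ICP4 at MOI 0.1 one hour before drug addition. Imaged after 2 days at 37°C. Cell growth (H2B-RFP) and infection (ICP4-YFP) are expressed as % of DMSO-treated wells. Hits: growth >90% and infection <20% of DMSO.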

Point of comparison: `CCC1(c2c[nH]cn2)Cc2ccccc2C1` [Atipamezole], “cell number in HSV-1-infected wells” value 103 ± 19%. Against it:
- Cc1c(O)cccc1C(=O)N[C@@H](CSc1ccccc1)[C@H](O)CN1C[C@H]2CCCC[C@H]2C[C@H]1C(=O)NC(C)(C)C [Nelfinavir Mesylate] — higher, 157 ± 33%
- CC(C)(CO)C(O)C(=O)NCCC(=O)O [Calcium D-Panthotenate] — within error, 118 ± 22%
- N[C@@H](CS)C(=O)O [L-Cysteine HCl] — within error, 129 ± 9.3%
- CCCCS(=O)(=O)N[C@@H](Cc1ccc(OCCCCC2CCNCC2)cc1)C(=O)O [Tirofiban Hydrochloride] — within error, 128 ± 12%
- COc1ccc(C[C@H](N)C(=O)N[C@H]2[C@@H](O)[C@H](n3cnc4c(N(C)C)ncnc43)O[C@@H]2CO)cc1 [Puromycin 2HCl] — lower, 41.2 ± 1.6%
- Nc1ccn([C@H]2CC[C@@H](CO)O2)c(=O)n1 [Zalcitabine] — within error, 105 ± 7%
- Nc1ccn([C@@H]2O[C@H](CO)[C@@H](O)[C@@H]2O)c(=O)n1 [Cytarabine hydrochloride] — lower, 51.7 ± 21%
- Nc1ccn(C[C@@H](CO)OCP(=O)(O)O)c(=O)n1 [Cidofovir] — higher, 164 ± 11%
- Nc1ccn([C@@H]2O[C@H](CO)[C@@H](O)[C@@H]2O)c(=O)n1 [Cytarabine] — lower, 44.2 ± 11%
- Nc1c(Br)cc(Br)cc1CN[C@H]1CC[C@H](O)CC1 [Ambroxol HCl] — within error, 117 ± 21%
- Nc1c(Br)cc(Br)cc1CN[C@H]1CC[C@H](O)CC1 [Ambroxol] — lower, 63.56 ± 0.013%
- CC(C)C[C@H](NC(=O)[C@@H](NC(=O)c1cccc(-c2ccccc2)n1)[C@@H](C)O)B(O)O — within error, 79.7 ± 13%
- O=C1/C(=C2\Nc3ccc(S(=O)(=O)O)cc3C2=O)Nc2ccc(S(=O)(=O)O)cc21 [Indigo carmine] — within error, 126 ± 4.3%
- OC[C@@H](O)CN1CCN(c2ccccc2)CC1 [Levodropropizine] — within error, 99.4 ± 1.6%
- CCC1(c2c[nH]cn2)Cc2ccccc2C1 [Atipamezole hydrochloride] — within error, 95.8 ± 8.9%
- CCCCC(CC)COC(=O)C(C#N)=C(c1ccccc1)c1ccccc1 (stereo not given) [Octocrylene] — within error, 115 ± 4.8%
- CCOC(=O)[C@H]1O[C@@H]1C(=O)N[C@@H](CC(C)C)C(=O)NCCC(C)C [Aloxistatin] — higher, 150.2 ± 0.33%
- C[C@]1(COc2ccc(N3CCC(Oc4ccc(OC(F)(F)F)cc4)CC3)cc2)Cn2cc([N+](=O)[O-])nc2O1 [Delamanid] — within error, 117 ± 18%
- OC[C@@H](O)[C@@H](O)[C@H](O)[C@@H](O)CO [Sorbitol] — within error, 97.2 ± 17%
- OC[C@@H](O)[C@H](O)[C@@H](O)CO [Xylitol] — higher, 146 ± 3%
- OC[C@@H](O)[C@@H](O)[C@H](O)[C@H](O)CO [D-Mannitol] — within error, 107 ± 11%
- Cn1nnc(-c2ccc(-c3ccc(N4C[C@H](CO)OC4=O)cc3F)cn2)n1 [Tedizolid] — within error, 104 ± 5.8%
- CCCCCCCCCCCCCCCC(=O)O[C@@H]1[C@@H](O)[C@@H](O)[C@@H]([C@H](NC(=O)[C@@H]2C[C@@H](CCC)CN2C)[C@H](C)Cl)O[C@@H]1SC [Clindamycin palmitate HCl] — within error, 85.3 ± 3.2%
- Cc1cc(-c2ccccc2)nnc1NCCN1CCOCC1 [Minaprine dihydrochloride] — within error, 94.3 ± 12%
- Cc1ccccc1-c1cc(N2CCN(C)CC2)ncc1N(C)C(=O)C(C)(C)c1cc(C(F)(F)F)cc(C(F)(F)F)c1 [Netupitant] — within error, 146 ± 30%
- CN1CCC(=C2c3ccccc3CCn3c(C=O)cnc32)CC1 [Alcaftadine] — higher, 127.9 ± 0.97%
- CCOC(=O)CCC(=O)O[C@H]1[C@H](O[C@@H]2[C@@H](C)[C@H](O[C@H]3C[C@@](C)(OC)[C@@H](O)[C@H](C)O3)[C@@H](C)C(=O)O[C@H](CC)[C@@](C)(O)[C@H](O)[C@@H](C)C(=O)[C@H](C)C[C@@]2(C)O)O[C@H](C)C[C@@H]1N(C)C [Erythromycin Ethylsuccinate] — within error, 118 ± 17%
- C[C@@H](O)[C@@H]1NC(=O)[C@H](CCCCN)NC(=O)[C@@H](Cc2c[nH]c3ccccc23)NC(=O)[C@H](Cc2ccccc2)NC(=O)[C@@H](NC(=O)[C@H](N)Cc2ccccc2)CSSC[C@@H](C(=O)N[C@H](CO)[C@@H](C)O)NC1=O [Octreotide Acetate] — within error, 96.3 ± 13%
- CC(O)C(=O)O.N (stereo not given) [Ammonium lactate] — within error, 91.3 ± 9.4%
- CCn1c(=O)c(-c2cc[nH]n2)cc2c(C)nc(N)nc21 — within error, 79.6 ± 6.9%
- CC1(C)S[C@@H]2[C@H](NC(=O)[C@H](N)c3ccccc3)C(=O)N2[C@H]1C(=O)OCOC(=O)[C@@H]1N2C(=O)C[C@H]2S(=O)(=O)C1(C)C [Sultamicillin] — within error, 104 ± 5.9%
- COc1cc(S(=O)(=O)O)ccc1O [Sulfogaiacol] — within error, 98.6 ± 40%
- O=C(Nc1nc2cccc(-c3ccc(CN4CCS(=O)(=O)CC4)cc3)n2n1)C1CC1 [Filgotinib (GLPG0634)] — lower, 76.8 ± 6.2%
- O=c1[nH]cnc2c1ncn2[C@H]1CC[C@@H](CO)O1 [Didanosine] — within error, 99.6 ± 8.7%
- Nc1nc2c(ncn2COCCO)c(=O)[nH]1 [Aciclovir] — higher, 225 ± 2.6%
- C=C1[C@H](CO)[C@@H](O)C[C@@H]1n1cnc2c(=O)[nH]c(N)nc21 [Entecavir Hydrate] — higher, 150 ± 12%
- Nc1nc2c(ncn2COC(CO)CO)c(=O)[nH]1 [Ganciclovir] — higher, 192.4 ± 0.4%
- C=C1[C@H](CO)[C@@H](O)C[C@@H]1n1cnc2c(=O)[nH]c(N)nc21 [Entecavir] — within error, 130 ± 39%
- O=c1[nH]cnc2c1ncn2[C@@H]1O[C@H](CO)[C@@H](O)[C@H]1O [Inosine] — within error, 126 ± 7.8%
- CC(C)[C@H](N)C(=O)OCCOCn1cnc2c(=O)nc(N)[nH]c21 [Valaciclovir HCl] — higher, 167 ± 22%
- CS(=O)(=O)Nc1cc2occ(NC=O)c(=O)c2cc1Oc1ccccc1 [Iguratimod] — within error, 108 ± 15%
- CC(C)OC(=O)CCC/C=C\C[C@@H]1[C@@H](/C=C/[C@@H](O)COc2cccc(C(F)(F)F)c2)[C@H](O)C[C@@H]1O [Travoprost] — lower, 39.8 ± 12%
- C[C@@H](O)[C@H]1C(=O)N2C(C(=O)[O-])=C(SC3Cn4cnc[n+]4C3)[C@H](C)[C@H]12 (stereo not given in full) [Biapenem] — within error, 91.1 ± 10%
- O=C(O)C(=O)O.[NH-][C@@H]1CCCC[C@H]1[NH-].[Pt+2] [Oxaliplatin] — lower, 64.1 ± 10%

— the supplement of paper PMC11537057
